Test results published in PubChem BioAssay (Tox21).
Values joined by “and” are separate entries in the source; they are usually repeats but may differ in a detail not shown here. Identical values can stand only once. Records with an inconclusive call do not appear. Where a structure was tested more than once in an assay, its records may differ in their call. Active and inactive are the calls of the source. Calls come from the whole dose curve; as a rule, active = well fitted cell-killing curve with a large enough effect in the repeat runs; inconclusive = weak or mixed curves; inactive = flat fitted curve, though single readings scatter.

experiment: qHTS RealTime-Glo MT Cell Viability Assay in HepG2 cells - 32 hour (AID 1224877); conditions: RealTime-Glo luminescence; series mostly up to 76.8 µM; activity change, negative = cytotoxic: at the top concentration; note: nearly all actives have a fitted effect of over 55% in size
From the text: U.S. Tox21 Program National Center for Advancing Translational Sciences [NCATS] NIH Chemical Genomics Center [NCGC] U.S. Environmental Protection Agency [EPA] National Institutes of Environmental Health Sciences [NIEHS] National Toxicology Program [NTP] U.S. Food and Drug Administration [FDA] Tox21 Assay Overview: Measure of cell viability is critical in the cell-base assay. Analysis of cell viability is necessary for the characterization of cell responses to cytotoxic drugs and environmental stress. A RealTime-Glo MT Cell Viability Assay to monitor cell viability in real time of continues cell culture during 40 hours of compound treatment was used to screen Tox21 10K library compounds in HepG2 cells. The RealTime-Glo MT Cell Viability Assay is a nonlytic, homogeneous, bioluminescent method to measure cell viability in real time using a simple, plate-based method. The assay involves adding NanoLuc luciferase and a cell-permeant prosubstrate to cells in culture. Viable cells reduce the proprietary prosubstrate to generate a substrate for NanoLuc luciferase. This substrate diffuses from cells into the surrounding culture medium, where it is rapidly used by the NanoLuc Enzyme to produce a luminescent signal. The signal correlates with the number of viable cells, making the assay well suited for cytotoxicity studies.
Tox21 Assay Protocol Summary: The mixture of HepG2 cell suspension and reagents were dispensed at 600cells/6 ul/well in 1536-well tissue culture treated black solid bottom plates using a Multidrop dispenser. After the assay plates were incubated at a 37 C/5% CO2 incubator for 5 hours, 23 nL of compounds dissolved in DMSO, positive and negative controls was transferred to the assay plate by a pintool work station. The plates were incubated at 37 C for 40 hours. The luminescence intensity were measured at 0h, 8h, 16h, 24h, 32h and 40h time points using ViewLux plate reader during compound treatment.
% is set by controls: 0 for no effect and ±100 for the full control effect; potency is the fitted concentration of half-maximal effect.

Row | SMILES | activity change, negative = cytotoxic | Potency
1 | O=Cc1ccc(Cl)cc1 | 1.29% (inactive) | –
2 | NC(N)=Nc1nc(CSCC/C(N)=N/S(N)(=O)=O)cs1 | – | inactive
3 | Nc1nc(=S)c2[nH]cnc2[nH]1 | – | inactive
4 | CCOc1ccc2c(c1)C(C)=CC(C)(C)N2 | – | inactive
5 | CCCN[C@H]1CCc2nc(N)sc2C1 | – | inactive
6 | CC[C@]1(O)C[C@@H]2CN(CCc3c([nH]c4ccccc34)[C@@](C(=O)OC)(c3cc4c(cc3OC)N(C)[C@H]3[C@@](O)(C(=O)OC)[C@H](OC(C)=O)[C@]5(CC)C=CCN6CC[C@]43[C@@H]65)C2)C1 | -28.5% [at 35.3 µM] (inactive) | –
7 | c1ccc2n[nH]nc2c1 | – | inactive
8 | NNCCc1ccccc1 | – | inactive
9 | Clc1ccc2c(c1)C(N1CCNCC1)=Nc1ccccc1O2 | – | 54.9 µM (active)
10 | C#CC(C)(CC)OC(=O)c1ccccc1C(=O)O (stereo not given) | 1.88% [at 35.3 µM] (inactive) | –
11 | O=C(O)c1cc(Cl)cc(Cl)c1 | 0.0009% (inactive) | –
12 | CO[Si](OC)(OC)c1ccccc1 | 0.899% (inactive) | –
13 | Nc1nc2ccccc2[nH]1 | – | inactive
14 | O | – | inactive
15 | CC(=O)CC(C)=O | 0.463% (inactive) | –
16 | Cc1occc(=O)c1OC(=O)C(C)C | -0.281% (inactive) | –
17 | O=C(Nc1ccccc1SSc1ccccc1NC(=O)c1ccccc1)c1ccccc1 | – | inactive and 49 µM (active)
18 | OCCN1CCNCC1 | – | inactive
19 | CCCNC(C)C(=O)Nc1ccccc1C (stereo not given) | -1.69% [at 35.3 µM] (inactive) | –
20 | CCCCCC(=O)O[C@]1(C(C)=O)CC[C@H]2[C@@H]3CCC4=CC(=O)CC[C@]4(C)[C@H]3CC[C@@]21C | 0.973% [at 35.3 µM] (inactive) | –

Row | SMILES | activity change, negative = cytotoxic | Potency
21 | CC[C@@H](N)CO | -0.268% (inactive) | –
22 | CCN1CCCC1CNC(=O)c1cc(S(=O)(=O)CC)c(N)cc1OC (stereo not given) | -0.568% [at 35.3 µM] (inactive) | –
23 | O=C(Cl)c1cccc(C(=O)Cl)c1 | – | inactive
24 | NCCCCCC(=O)O | 3.52% [at 35.3 µM] (inactive) | –
25 | COc1ccc(COC(C)=O)cc1 | – | inactive
26 | CC(C)(c1ccccc1)c1ccc(Nc2ccc(C(C)(C)c3ccccc3)cc2)cc1 | – | inactive
27 | C=C(C)C(=O)O | – | inactive
28 | CCC(=O)/C=C/C1C(C)=CCCC1(C)C (stereo not given) | – | inactive
29 | CC(N)=O | 1.2% [at 200 µM] (inactive) | –
30 | OCCOCCN1CCN(C(c2ccccc2)c2ccc(Cl)cc2)CC1 (stereo not given) | – | 48.3 µM (active) and inactive
31 | CCCCN(CCO)CCCC | 0.926% (inactive) | –
32 | CC(C)(C)NCC(O)COc1ccccc1OCC1CCCO1 (stereo not given) | 2.01% [at 35.3 µM] (inactive) | –
33 | CC1=C(C=O)C(C)(C)CC=C1 | -0.179% (inactive) | –
34 | Nc1ccc(O)cc1 | 3.96% [at 35.3 µM] (inactive) | –
35 | CC(=O)N[C@@H](CS)C(=O)O | – | inactive
36 | CCCOC(=O)c1cc(O)c(O)c(O)c1 | – | inactive
37 | CC(=O)C1=C(C)[C@@H]2C[C@@]3(C1)[C@H](C)CC[C@H]3C2(C)C | – | inactive
38 | CCn1cc(C(=O)O)c(=O)c2cc(F)c(N3CCNC(C)C3)c(F)c21 (stereo not given) | 2.19% [at 35.3 µM] (inactive) | –
39 | COC(=O)c1cccc(C(=O)OC)c1 | – | inactive
40 | CCN(CC)C(=O)Nc1ccc(OCC(O)CNC(C)(C)C)c(C(C)=O)c1 (stereo not given) | 1.17% [at 35.3 µM] (inactive) | –
